# The list is not random: actives were taken first. Their share in the collection is about 3.1%.
# Mcl1-Noxa inh = Mcl-1/Noxa binding inhibitors, primary screen, biochemical, TR-FRET, 1536-well. TR-FRET Mcl-1/Noxa peptide binding, 2 h. 220,000 tested, 1.5% active. Induced myeloid leukemia cell differentiation protein Mcl-1 (Homo sapiens), Q07820. AID 1022, 2008. inhibition, % at 21.7 µM;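 active = compounds that cut the protein-peptide binding signal by more than 50% relative to plate controls in a single-dose test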;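 also: His-tagged Mcl-1 with rhodamine Noxa BH3 peptide and terbium anti-His antibody; 0% = Mcl-1 plus Noxa peptide wells and 100% = peptide-only wells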
# Target sequence (Q07820 whole entry, looked up): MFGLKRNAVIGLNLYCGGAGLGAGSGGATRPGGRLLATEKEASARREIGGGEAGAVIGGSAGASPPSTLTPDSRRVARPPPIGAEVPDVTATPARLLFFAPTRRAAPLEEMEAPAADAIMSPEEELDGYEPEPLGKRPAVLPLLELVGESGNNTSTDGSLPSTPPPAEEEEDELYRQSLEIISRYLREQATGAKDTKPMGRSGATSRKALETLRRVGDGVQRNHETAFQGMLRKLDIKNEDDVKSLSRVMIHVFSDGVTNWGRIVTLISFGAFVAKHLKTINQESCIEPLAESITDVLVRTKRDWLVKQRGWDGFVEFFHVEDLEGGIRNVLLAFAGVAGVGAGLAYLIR
# 14-3-3 Bad inh = inhibitors of 14-3-3 zeta/Bad binding, primary screen, biochemical, TR-FRET, bovine 14-3-3 zeta; TR-FRET 14-3-3zeta/Dy647-pBad peptide displacement, 1 h; inhibition, % at 21.7 µM; 14-3-3 protein zeta/delta (Bos taurus), P63103; AID 781, 2007; 220,000 tested, 0.71% active;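 active = inhibition above about 70%, limit read from the data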;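 also: 0% = full 14-3-3 plus peptide FRET controls and 100% = background without 14-3-3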
# NCF1 inh = p47phox/p22phox peptide binding inhibitors, primary screen, biochemical, uHTS, NADPH oxidase regulatory subunit | Neutrophil cytosol factor 1 (Homo sapiens), P14598 | fluorescence polarization, 2 h | AID 1274, 2008 | inhibition, % at 24.7 µM | 220,000 tested, 0.53% active;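 active = inhibition above about 30%, limit read from the data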;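 also: 0% = p47phox with labelled peptide and 100% = labelled peptide alone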
# Mcl1 Bid PPI = Mcl-1/Bid binding inhibitors, primary screen, biochemical, TR-FRET, 1536-well; TR-FRET Mcl-1/Bid-Dy647 peptide binding; 220,000 tested, 0.97% active; AID 1021, 2008; inhibition, % at 21.7 µM;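 active = compounds that cut the binding signal by more than half at the single screening dose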;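 also: His-tagged Mcl-1 with europium anti-His antibody binding Bid BH3 peptide; 0% = Mcl-1 plus peptide wells and 100% = peptide-only wells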
# Bim-Mcl-1 = inhibitors of Bim peptide binding to Mcl-1, primary screen, biochemical, bead-based flow cytometry, multiplex. Bim peptide-Mcl-1 binding. inhibition, % at 10 µM. 190,000 tested, 0.1% active. AID 1009, 2008; in the data active = inhibition above about 40%;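 also: 0% = no compound tracer wells and 100% = peptide blocker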
# An asterisk follows results filed as active; nt = no result shown; ! = a repeat was not active; [ ] = another dose, or the depositor's remark.
SMILES,Mcl1-Noxa inh,14-3-3 Bad inh,NCF1 inh,Mcl1 Bid PPI,Bim-Mcl-1
O=c1c2ccccc2nc(/C=C/c2ccccc2)n1CCc1ccccc1,5,0,-15,12,-4
CCCCNC(C(=O)Nc1ccc([N+](=O)[O-])cc1Br)c1ccccc1 (stereo not drawn),37,71*,0,21,-2
N/C(=N\OC(=O)COc1ccc2ccccc2c1)c1cccnc1,3,2,3,61*,-6
CCOC(=O)c1cc(C#N)c(SCC(=O)OC)[nH]c1=O,21,33,-19,72*,nt
O=C1Nc2ccc(Cl)cc2[C@@](C#CC2CC2)(C(F)(F)F)O1,12,3,-2,14,-1
CC(C)CN(CC(C)C)C(=O)Nc1cccc([N+](=O)[O-])c1,-3,-12,-10,-12,1
COc1ccc(CN2C(=O)c3cccnc3C2Nc2cc(Cl)c(OC)cc2OC)cc1 (stereo not drawn),39,92*,-13,90*,-5
Oc1ccc(C2Nc3cccc4cccc(c34)N2)c(O)c1,103*,-13,-16,19,7
COc1ccc(C(=O)/C=C/C(=O)N(CC(=O)NC2CCCCC2)Cc2ccccc2)c(O)c1,6,1,30*,37,-3
Cc1ccccc1OCc1n(CC(=O)OC2CC(C)CCC2C(C)C)c2ccccc2[n+]1C (stereo not drawn),-10,-12,39*!,-2,-4
CC1CCCCC1NCC(=O)NCc1ccc(F)cc1 (stereo not drawn),25,57,4,58*,0
CN(C)S(=O)(=O)c1cccc(NC(=S)N/N=C/c2ccc(O)c(O)c2O)c1,108*,45,-2,-99,nt
Cc1ccc(NC(=O)CSc2nnc(-c3cccs3)o2)cc1S(=O)(=O)N(C)C,1,-12,-4,-18,4
CC(=O)c1cccc(CN2CCN(C(C)C)C(CCO)C2)c1 (stereo not drawn),16,4,12,-9,-4
O=C1Nc2ccccc2/C1=C/c1cnc(-c2ccccc2)[nH]1,65*,58,-16,9,nt
COc1ccc(-c2csc(Nc3ccc(S(N)(=O)=O)cc3)n2)cc1,53*,70*[fluorescence artefact?],-21,-5,1
O=C(COc1cccc2ccccc12)NNC(=O)c1cccs1,5,-14,-12,-32,-5
CCOC(=O)c1c(NC(=O)COc2cccc3c2CCN(CC)C3=O)sc2c1CCC2,0,-10,8,-11,-9
CCN(CC)S(=O)(=O)c1ccc(N2CCOCC2)c(NC(=O)c2ccc(C#N)cc2)c1,8,-1,-6,-17,-2
O=[N+]([O-])c1ccc2nc(-c3ccc(Cl)cc3)[nH]c2c1,45,9,-18,-3,-3
Nc1nnc(-c2ccco2)s1,-9,9,4,-23,0
CC(=O)N1CCN(CC(=O)Nc2c(Cl)cccc2Cl)CC1,25,76*,-8,34,-1
O=C(Cc1ccccc1[N+](=O)[O-])NCCSCc1c(F)cccc1Cl,12,1,-3,-20,-3
O=C(COC(=O)CCc1ccccc1)Nc1cc(S(=O)(=O)N2CCOCC2)ccc1N1CCCC1,-25,-3,-15,-4,1
Nc1ccccc1SC1CC(=O)N(Cc2ccccc2)C1=O (stereo not drawn),-4,-6,-6,-10,0
SMILES,Mcl1-Noxa inh,14-3-3 Bad inh,NCF1 inh,Mcl1 Bid PPI,Bim-Mcl-1
CCCC(c1nnnn1C1CCCCC1)N1CCN(C2CCCC2)CC1 (stereo not drawn),12,26,-8,51*,-3
Cc1ccc(NC(=S)NC2CC3CCC(C2)N3Cc2ccco2)c(C)c1 (stereo not drawn),2,-1,37*,-39,-4
COc1cc(/C=N/NC(=O)Cc2csc(N3CCOCC3)n2)cc(OC)c1O,58*,2,10,11,3
COc1ccc(NC(=O)/C=C/c2ccc(Br)o2)cn1,58*,-1,-15,-28,2
Nc1ccc(-c2cc(N)n(-c3ccccc3)n2)cc1,34,81*,14,-4,-3
COCCn1cnnc1SCC(=O)c1ccc(S(=O)(=O)N2CCCC2)cc1,10,-4,-12,-22,-2

# Compound activity: PubChem, several laboratories
